# In the library only some 2.4% were active in any assay of this set; here they are far more common.
# NFkB transloc pot – enhances IL-1B driven NFkB nuclear translocation; activation, % at 2 µM; HUVEC IL-1B NFkB p65 nuclear translocation imaging; hit rate 0.3% among 94,000;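 active = activation above 40%, about the mean plus 3 SD, also judged a hit on visual image review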;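 note: percent activation is computed from the nuclear over cytoplasmic p65 intensity ratio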
# NFkB transloc inh – blocks IL-1B driven NFkB nuclear translocation in HUVEC cells; hit rate 0.43% among 94,000; HUVEC IL-1B NFkB p65 nuclear translocation imaging; inhibition, % at 2 µM;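 active = inhibition above about 30% together with a positive call from visual inspection of the well image, limit read from the data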;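 note: nuclear over cytoplasmic p65 intensity ratio measured by imaging; 0% = IL-1B stimulated DMSO wells and 100% = unstimulated DMSO wells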
# HUVEC tox IL1B – HUVEC cytotoxicity counter-screen, IL-1B stimulated | HUVEC cell count loss, Hoechst imaging | hit rate 0.41% among 94,000 | cell count reduction, % at 2 µM;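 active = cell count reduction more than 3 SD above the screen-wide mean, cut at about 70% in these data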;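 note: normalized per plate to untreated control cells as the no-loss baseline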
# PTK2B oligo ant – Pyk2 (human) oligomerization antagonism. Q14289. Q293 cells, Pyk2 FERM NanoBiT luminescence; hits give low values. z-score (the deposit names both 25 µM and 10 µM). hit rate 0.83% among 99,000. AID 1347419;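 active = Z-score of -3 or lower, scaled per plate to the spread of control and sample wells; inactive = z-score above -3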;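 note: negative z-score means lost luminescence so less FERM oligomerization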
# Target sequence (Q14289 whole entry, looked up): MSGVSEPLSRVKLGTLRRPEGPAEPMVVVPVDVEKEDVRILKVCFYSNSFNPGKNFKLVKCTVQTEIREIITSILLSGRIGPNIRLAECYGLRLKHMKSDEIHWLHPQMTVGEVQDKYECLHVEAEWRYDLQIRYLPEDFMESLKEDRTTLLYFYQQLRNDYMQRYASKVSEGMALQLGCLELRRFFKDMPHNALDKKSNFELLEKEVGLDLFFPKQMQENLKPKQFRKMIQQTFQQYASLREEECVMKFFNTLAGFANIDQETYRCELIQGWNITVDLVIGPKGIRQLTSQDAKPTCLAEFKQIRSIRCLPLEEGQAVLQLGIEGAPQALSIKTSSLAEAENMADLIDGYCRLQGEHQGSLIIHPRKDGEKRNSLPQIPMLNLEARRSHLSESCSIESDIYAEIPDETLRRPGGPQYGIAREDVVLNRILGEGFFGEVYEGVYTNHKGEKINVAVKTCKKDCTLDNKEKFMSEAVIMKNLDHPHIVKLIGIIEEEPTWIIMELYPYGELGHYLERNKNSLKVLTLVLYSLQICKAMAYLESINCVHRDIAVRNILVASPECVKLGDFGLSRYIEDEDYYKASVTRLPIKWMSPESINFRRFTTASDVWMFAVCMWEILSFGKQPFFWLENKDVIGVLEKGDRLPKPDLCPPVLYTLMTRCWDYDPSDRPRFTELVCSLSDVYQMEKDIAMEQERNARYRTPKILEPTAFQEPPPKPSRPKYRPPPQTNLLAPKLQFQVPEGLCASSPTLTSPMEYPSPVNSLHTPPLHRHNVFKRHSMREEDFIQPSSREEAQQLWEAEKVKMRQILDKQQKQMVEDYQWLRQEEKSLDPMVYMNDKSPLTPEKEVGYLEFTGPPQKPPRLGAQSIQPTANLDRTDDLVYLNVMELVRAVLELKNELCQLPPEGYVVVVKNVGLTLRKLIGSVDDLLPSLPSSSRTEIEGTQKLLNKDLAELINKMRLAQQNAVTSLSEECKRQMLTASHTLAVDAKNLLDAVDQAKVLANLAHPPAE
# JNK3 blocker – JNK3 (human) kinase inhibition; purified JNK3 kinase activity, HTS; inhibition, % at 8 µM; hit rate 0.61% among 60,000; P53779; AID 746; in the data active = inhibition above about 17%;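 note: 0% = DMSO and 100% = reference inhibitor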
# FAK inh – FAK (human) kinase inhibition | biochemical FAK kinase activity assay | AID 727 | Q05397 | inhibition, %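 (tested at 7 µM)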 | hit rate 0.84% among 97,000; in the data active = inhibition above about 19%;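 note: 0% = DMSO and 100% = reference compound high control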
# * marks the source's active call; other numbers are inactive results; / = no result given.
SMILES,NFkB transloc pot,NFkB transloc inh,HUVEC tox IL1B,PTK2B oligo ant,JNK3 blocker,FAK inh
CCCCNC(=O)c1sc2ncnc(N3CCc4ccccc4C3)c2c1C,15,-15,-7,-0.27,/,14
CCOc1cc(-c2cc(-c3ccc(C)cc3)nc(N)c2C#N)ccc1O,-3,3,-11,-3.8*,/,1
COc1cc(OC)cc(C(=O)Nc2ccccc2C(=O)N2CCCC2)c1,16,-16,-12,1.1,/,0
Cc1cnc(C(=O)Nc2ccc(C(=O)N3CCCCC3)cc2)cn1,12,-12,-7,0.7,/,-2
Cc1ccnc(NC(=O)CSc2cc(=O)n(C)c3ccccc23)c1,9,-9,-22,-2.1,26*,-9
CC(NC(=O)c1ccco1)C(=O)N1CCc2ccccc2C1 (centres undefined),6,-6,-12,1.5,/,1
CC(C)CCNC(=O)C(c1cccs1)N(CC1CCCO1)C(=O)Cn1nnc2ccccc21 (centres undefined),-99,99*,91*,0.96,-2,-2
Cc1ccc(CN2CCC(c3nc4ccc(Cl)cc4[nH]3)CC2)cc1,-34,34*,0,0.46,/,4
COc1ccc(CNC(=O)C2CCCN(S(=O)(=O)c3cc(C)ccc3OC)C2)cc1 (centres undefined),-64,64*,8,0.49,4,2
CCCCN(C)C(=O)c1oc2ccc(S(=O)(=O)N3CCCCCC3)cc2c1C,4,-4,6,-0.52,1,-3
O=C(Nc1ccon1)c1cc(-c2ccccc2)nc2ccccc12,-72,72*,94*,-2.6,4,0
COc1cc(/C=C/C(=O)N2CCN(CC(O)COc3ccccc3)CC2)cc(OC)c1OC (centres undefined),-5,5,-17,0.13,/,1
O=C(CSc1nc(-c2ccccc2)cs1)NCc1ccco1,-50,50*,-16,0.74,5,1
O=c1c2ccccc2nc2c3ccccc3c3nncn3n12,-13,13,-1,-0.83,-2,0
CCOC(=O)CCS(=O)(=O)c1nc(-c2ccccc2)cc(C(F)(F)F)n1,-15,15,32,0.15,11,0
Cn1c(=O)oc2cc(S(=O)(=O)N3CCCC(C(=O)Nc4nccs4)C3)ccc21 (centres undefined),41*,-41,12,/,/,0
COc1cccc(N2CCN(C3CC(=O)N(c4ccc(F)c(Cl)c4)C3=O)CC2)c1 (centres undefined),-96,96*,88*,0.94,-6,1
COc1ccc(CNC(=O)C(CCSC)NC(=O)c2ccco2)cc1 (centres undefined),2,-2,6,0.92,/,-1
CC(=Nc1ccc(C)cc1)c1sc2ccccc2c1O,5,-4,-8,-0.36,/,2
CCOc1nc(NCCc2ccc(OC)c(OC)c2)nc(N2CCN(c3ccc(OC)cc3)CC2)n1,-6,6,24,0.06,/,-2
COc1cccc(C2c3c(-c4ccccc4)n[nH]c3C(=O)N2c2ccc(C(=O)O)cc2)c1 (centres undefined),13,-13,-16,1.1,/,-5
CCOC(=O)Cc1c(C)nc2c(-c3cccc(Br)c3)c[nH]n2c1=O,/,/,/,0.84,2,/
c1ccc(-n2cnc3cc(NCc4ccncc4)ccc32)cc1,6,-6,17,-3.4*,1,17
CCn1c(SCC(=O)Nc2cc(C)on2)nc2sc3c(c2c1=O)CCCC3,-96,96*,83*,-0.37,-4,-2
CCc1ccc2c(CN3CCN(S(=O)(=O)c4ccc5c(c4)OCCO5)CC3)cc(=O)oc2c1,4,-4,-15,-1.3,-4,-5
SMILES,NFkB transloc pot,NFkB transloc inh,HUVEC tox IL1B,PTK2B oligo ant,JNK3 blocker,FAK inh
CCOC(=O)c1c(C)[nH]c(C=Nc2ccccc2)c1O,9,-9,-14,/,1,-8
O=C(Nc1cccc(C(=O)N2CCOCC2)c1)c1cncc(Br)c1,5,-5,-22,0.1,5,1
C=CCNC(=O)c1ccc(C(=O)c2ccccc2)cc1,-7,7,5,-0.1,/,0
Cc1ccc(Cn2cnc3c(nnn3Cc3ccc(Cl)cc3)c2=O)cc1,/,/,/,-0.6,4,-2
Cc1nc2sc(C(c3cccc(F)c3)N3CC(C)OC(C)C3)c(O)n2n1 (centres undefined),7,-7,11,-0.18,5,2
Cc1ccc(C)c(NC(=O)CS(=O)(=O)c2cn(C)c3ccccc23)c1,-6,6,-7,0.26,/,-3
Cc1cc(C)n(Cc2ccc(Cl)cc2Cl)c(=O)c1S(=O)(=O)c1ccccc1,-11,11,-39,-0.75,/,-1
COc1ccc(N(CC(=O)Nc2ccc3c(c2)OCO3)S(=O)(=O)c2ccccc2)c(OC)c1,30,-30,-37,-3.2*,3,-4
Cc1ccc(-n2c(Cc3cccn3C)nnc2SCC(=O)NCc2ccc3c(c2)OCO3)cc1,-14,14,0,-0.38,10,-1
Clc1ccc(OCCCNCc2ccccc2)c(Br)c1,-40,40*,-16,1.1,/,6
COC(=O)c1ccc2c(c1)C(C)(C)C(/C=C/c1ccc(O)cc1)=[N+]2C,-34,34*,-6,-0.31,/,0
COc1ccc(NC(=O)Cn2nnc(-c3ccccc3NC(=O)c3ccco3)n2)cc1,-5,4,2,-1.3,4,4
CC(=O)Oc1cccc(N2C(=O)C3CC=CCC3C2=O)c1 (centres undefined),30,-30,89*,-0.11,/,-2
O=C(Cn1nnc(-c2ccccc2NC(=O)c2cccs2)n1)Nc1ccccc1,15,-15,15,-1.7,5,1
C=CCC(=O)OCC(=O)Nc1ccc(Oc2ccccc2)cc1,11,-11,-14,/,/,-4
Cc1ccc(S(=O)(=O)Cn2nnnc2C(C(C)C)N2CCN(C(=O)c3ccco3)CC2)cc1 (centres undefined),44*,-44,-11,0.32,0,-3
CCn1c(/C=C/N(C(C)=O)c2ccccc2)[n+](CC)c2ccc(Cl)cc21,/,/,/,1.7,/,/
CC(=O)C1=C(C)NC(=O)NC1c1ccccc1 (centres undefined),24,-24,-2,0.37,/,-6
CCOC(=O)Cn1c(CN(C)Cc2ccccc2)nc2c1c(=O)n(C)c(=O)n2C,-1,1,6,0.58,/,53*
COc1cccc(OCC(=O)Nc2c(C(=O)Nc3ccc(OC)cc3OC)oc3ccccc23)c1,/,/,/,/,1,/
O=C(CSc1nnc(CNc2cccc(C(F)(F)F)c2)n1Cc1ccco1)NCc1ccco1,69*,-69,-38,0.78,/,3
COc1ccc(NC(=O)CN2CCN(CC(=O)Nc3ccccc3F)CC2)c(OC)c1,-8,8,2,0.66,9,3
OC1C[N+]2(CCCCC2)C1,17,-17,92*,0.52,-2,0
Oc1cccc2ccc(Nc3ccccn3)nc12,/,/,/,-1.4,-4,/
O=C1NC2=C(C(=O)c3ccccc32)C(c2ccccc2)N1 (centres undefined),-6,6,-7,-0.83,27*,6
C=CCN1C(=O)N(/C=C/C)c2cccc3cccc1c23,5,-5,-19,-3.7*,-2,8
